Experiment [1] in a line: qHTS assay for small molecules that induce genotoxicity in human embryonic kidney cells expressing luciferase-tagged ATAD5 (AID 651632). Also: nearly all actives have a fitted effect of over 15% in size. The procedure, abridged: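 Reporter cells (HEK293T) express luciferase-tagged ATAD5, a protein that accumulates after DNA damage. Treat 16 hr at 37C/5% CO2, add Amplite, wait 30 min at RT, and read luminescence.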
Background: qHTS replaces the single test concentration by a dilution series.

A short description of experiment [2]: qHTS assay for small molecules that induce genotoxicity in human embryonic kidney cells expressing luciferase-tagged ATAD5 - cell viability (AID 651634; calls by dose curve; also: nearly all actives have a fitted effect of over 25% in size). The procedure, abridged: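 Seeding of 2,000 HEK293T ATAD5-luciferase cells per well preceded pin-tool compound transfer. Plates sat 15.5 hr at 37C under 5% CO2, then fluorescence was read after 30 min with CellTiter-Fluor.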

A short description of experiment [3]: qHTS assay for small molecule disruptors of the mitochondrial membrane potential - cell viability (AID 720634; calls by dose curve;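 also: human HepG2 liver cancer cells; series mostly up to about 83 µM; nearly all actives have a fitted effect of over 20% in size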). The procedure, abridged:
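Measuring cytotoxicity alongside mitochondrial potential, the screen quantified ATP by luminescence in HepG2 cells after 1 hr compound incubation and a 30 min room-temperature CellTiter-Glo step.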

Experiment [4] in a line: qHTS assay to test for compound auto fluorescence at 590 nm (red) in HepG2 cells (AID 720674). In outline:
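Compound auto-fluorescence is scored relative to Rose Bengal sodium, measured at 540/590 nm in live HepG2 cultures after 1 hr compound contact (37 C, 5% CO2).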

The nature of experiment [5]: qHTS assay to test for compound auto fluorescence at 535 nm (green) in HepG2 cells (AID 720675).
Experiment [6] in a line: qHTS assay to test for compound auto fluorescence at 590 nm (red) in HEK293 cells (AID 720679). The procedure, abridged:
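HEK293 cells (2,000/well, medium with 10% dialyzed FBS) attached for 4-5 hr at 37C, received 23 nL compound and were incubated overnight at 37C, 5% CO2. Red fluorescence was then read at 540/590nm Ex/Em, referenced to Rose Bengal sodium.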

Experiment [7] in a line: qHTS assay to test for compound auto fluorescence at 535 nm (green) in HEK293 cells (AID 720680).
The nature of experiment [8]: qHTS assay to test for compound auto fluorescence at 460 nm (blue) in HEK293 cell free culture (AID 720681). In outline:
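Test compounds were pinned into cell-free culture medium (DMEM with 10% FBS) and fluorescence was read directly at Ex/Em 405/460 nm. Signals were expressed as fluorescence equivalents of triamterene, with DMSO vehicle as control.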

The nature of experiment [9]: qHTS assay to test for compound auto fluorescence at 535 nm (green) in HEK293 cell free culture (AID 720682). The procedure, abridged:
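Green-channel intensity (Ex/Em 485/535 nm) was recorded from compound-treated wells containing only DMEM with 10% FBS. Fluorescein provided the equivalency standard.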

Experiment [10] is described as follows: qHTS assay to test for compound auto fluorescence at 590 nm (red) in HepG2 cell free culture (AID 720684). In outline: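 Measured in medium alone (MEM containing 10% FBS) following pintool addition of compound; emission at 590 nm with 540 nm excitation, referenced to Rose Bengal sodium.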
Experiment [11] can be described thus: qHTS assay to test for compound auto fluorescence at 460 nm (blue) in HepG2 cell free culture (AID 720685). In outline:
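Compound (23 nL) or DMSO pinned into cell-free MEM with 10% FBS; blue fluorescence read at 405/460 nm excitation/emission, expressed as auto-fluorescence equivalency to triamterene.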

Experiment [12] can be described thus: qHTS assay to test for compound auto fluorescence at 460 nm (blue) in HepG2 cells (AID 720687). In outline:
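Cells (2,000/well in MEM with 10% FBS) attached overnight at 37 C, then were exposed to compound or DMSO for 1 hr at 37 C, 5% CO2. Fluorescence read at Ex/Em 405/460 nm, expressed as triamterene-equivalent signal.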

In experiment [13] the target is Glucocorticoid receptor (Homo sapiens) (UniProt P04150). Description: qHTS assay to identify small molecule agonists of the glucocorticoid receptor (GR) signaling pathway (AID 720691; active = well fitted activation curve with a large enough effect in the signal ratio in the repeat runs, not every such curve was filed as active; the % refers to the signal ratio). In outline: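 Reporter read-out: fluorescence intensity following 2 h room-temperature LiveBLAzer B/G FRET substrate loading. Prior step: GR-bla HeLa cells held 4 h, then treated 18 h at 37 C.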

The target is the same in experiment [14]. Briefly: qHTS assay to identify small molecule antagonists of the glucocorticoid receptor (GR) signaling pathway (AID 720692; active = well fitted inhibition curve with a large enough effect in the signal ratio in the repeat runs, not every such curve was filed as active; the % refers to the signal ratio). The procedure, abridged: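 Dexamethasone (5 nM final) stimulated a stably integrated GRE-beta-lactamase reporter in HeLa cells during 18 h co-incubation with compounds; signal was quantified as fluorescence intensity of B/G FRET substrate after 2 h.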

Experiment [15] is described as follows: qHTS assay for small molecule agonists of the p53 signaling pathway - cell viability (AID 651633; calls by dose curve;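 also: p53RE-bla HCT reporter cells with a stable beta-lactamase p53 reporter; series mostly up to about 83 µM; nearly all actives have a fitted effect of over 30% in size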). In outline:
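p53RE-bla cells, seeded at 4,000 per well and rested 5 h at 37 C/5% CO2, received compounds in DMSO for 16 h at 37 C. CellTiter-Glo was then added, and luminescence was read after 30 min at room temperature to gauge cytotoxicity.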

Experiment [16] can be described thus: qHTS assay for small molecule disruptors of the mitochondrial membrane potential (AID 720635). Also: potency is read from the fitted curve at half-maximal effect. In outline: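 HepG2 cells (2,000/well) attached overnight at 37C, then took compound for 1 hr at 37C, 5% CO2. Mito-MPS dye was added for 30 min; fluorescence was read at 490/535 nm (monomers) and 540/590 nm (aggregates).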
Experiment [17] is described as follows: qHTS assay to test for compound auto fluorescence at 460 nm (blue) in HEK293 cells (AID 720678). The procedure, abridged: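 HEK293 cells (2,000 per well, medium with 10% dialyzed FBS) attached for 4-5 hr at 37C, then received compound and stood overnight at 37C, 5% CO2. Blue fluorescence was read at Ex/Em 405/460 nm and expressed relative to triamterene.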

Experiment [18] can be described thus: qHTS assay to test for compound auto fluorescence at 590 nm (red) in HEK293 cell free culture (AID 720683). In outline: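 Tox21 10K library compounds were pinned into cell-free DMEM with 10% FBS and fluorescence was read at excitation 540 nm. Activity is expressed as Rose Bengal sodium equivalency.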
A short description of experiment [19]: qHTS assay to test for compound auto fluorescence at 535 nm (green) in HepG2 cell free culture (AID 720686).

A number with no mark means an inactive call. Inconclusive results are not listed. The source made the active and inactive calls. Unless noted, calls follow the shape of the dose curve; as a rule, active = well fitted curve in the direction sought with a large enough effect in the repeat runs; inconclusive = weak or mixed curves; inactive = no such curve, though single readings can be large; an effect the other way counts as inactive or inconclusive.

Chain of Glucocorticoid receptor (Homo sapiens) (P04150 whole entry, looked up): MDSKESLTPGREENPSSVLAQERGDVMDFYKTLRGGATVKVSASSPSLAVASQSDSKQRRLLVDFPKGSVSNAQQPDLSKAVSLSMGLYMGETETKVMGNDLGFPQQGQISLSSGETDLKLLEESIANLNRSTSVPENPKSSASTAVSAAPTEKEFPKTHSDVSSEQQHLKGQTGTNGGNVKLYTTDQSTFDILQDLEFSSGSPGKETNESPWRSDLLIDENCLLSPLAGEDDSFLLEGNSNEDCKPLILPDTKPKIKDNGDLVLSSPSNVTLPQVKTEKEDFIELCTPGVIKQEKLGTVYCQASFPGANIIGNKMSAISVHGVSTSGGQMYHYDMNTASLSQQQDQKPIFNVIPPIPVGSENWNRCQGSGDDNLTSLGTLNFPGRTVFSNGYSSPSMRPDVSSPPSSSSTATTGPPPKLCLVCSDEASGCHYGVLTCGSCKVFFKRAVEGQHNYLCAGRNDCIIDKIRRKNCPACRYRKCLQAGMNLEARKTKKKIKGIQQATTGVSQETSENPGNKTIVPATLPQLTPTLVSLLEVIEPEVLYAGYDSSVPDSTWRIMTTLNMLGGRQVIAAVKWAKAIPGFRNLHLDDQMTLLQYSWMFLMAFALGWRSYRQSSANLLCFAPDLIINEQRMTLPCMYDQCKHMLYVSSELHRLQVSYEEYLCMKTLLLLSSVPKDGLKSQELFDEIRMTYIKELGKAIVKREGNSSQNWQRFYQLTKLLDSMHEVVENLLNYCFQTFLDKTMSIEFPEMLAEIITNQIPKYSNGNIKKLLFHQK

Take `CCC(=O)c1ccc(Cl)cc1`: the outcome in [1], in experiment [4], in experiment [5], in experiment [6], in [7] and in experiment [8] was inactive. The outcome in experiment [9], in experiment [10], in [11] and in [12] was inactive. For the same compound, the Potency entry in experiment [2], in [3], in experiment [13] and in experiment [14] was “inactive” in each case.
Take `CCCCOC(C)=O`: the Potency result in [15], in experiment [2], in experiment [3] and in [16] was “inactive” in each case. Further, the outcome in [4], in experiment [5], in experiment [17], in experiment [6], in experiment [7] and in experiment [8] was inactive. Moreover, the call in [9], in experiment [18], in [10], in experiment [11], in experiment [19] and in experiment [12] was inactive.
For `C=C(C)[C@H]1CN[C@H](C(=O)O)[C@H]1CC(=O)O`, the call in [1], in [4], in [5], in experiment [17], in experiment [6] and in experiment [7] was inactive. The call in [8], in experiment [9], in experiment [18], in experiment [10], in experiment [11] and in experiment [19] was inactive. Besides, the Potency entry in experiment [15], in experiment [3], in [13] and in experiment [14] was “inactive” each time.
As for `CON(C)C(=O)Nc1ccc(Br)c(Cl)c1`, the call in experiment [1], in experiment [4], in experiment [5], in experiment [17], in experiment [6] and in experiment [7] was inactive. Further, the compound was called inactive in experiment [8], in experiment [9], in [18], in experiment [10], in experiment [11] and in [19]. Besides, the compound was classed as inactive in experiment [12]. Besides, the Potency result in experiment [15] and in experiment [13] was “inactive” each time.
Turning to `ClCCCCCCCl`, the compound was classed as inactive in [1], in experiment [4], in experiment [5], in experiment [6], in [7] and in experiment [8]. Also, the compound was classed as inactive in experiment [9], in experiment [10], in [11], in experiment [19] and in experiment [12]. The Potency result in experiment [2], in experiment [3], in experiment [13] and in experiment [14] was “inactive” each time.
Take `NNC(N)=O`: the Potency result in experiment [15], in experiment [2], in [3] and in experiment [13] was “inactive” throughout. The result in [4], in experiment [5], in experiment [17], in [6], in [7] and in experiment [8] was inactive. Moreover, the call in experiment [9], in experiment [18], in experiment [10], in [11] and in experiment [12] was inactive.
Consider `CCNc1nc(Cl)nc(NC(C)(C)C)n1`, for which the Potency result in [15], in experiment [2], in experiment [3] and in experiment [13] was “inactive” throughout. Besides, the compound was called inactive in [4], in experiment [5], in [17], in experiment [6], in [7] and in experiment [8]. Also, the compound was classed as inactive in experiment [9], in [18], in [10], in experiment [11] and in [12].
Regarding `NNCc1ccccc1`, the Potency result in experiment [15], in experiment [2], in [3] and in experiment [13] was “inactive” in each case. Besides, the Potency in experiment [16] was 24.8 µM (active). The result in [4], in experiment [5], in experiment [17], in experiment [6], in [7] and in experiment [8] was inactive. Moreover, the result in [9], in experiment [18], in experiment [10], in experiment [11], in experiment [19] and in [12] was inactive.

(Values after PubChem BioAssay (Tox21).)
